Test results: PubChem BioAssay (NCATS)
“And” between values parts separate entries of the source, which are not always exact repeats. Equal values may be shown once. Results filed as inconclusive are left out. The source made the active and inactive calls. Unless noted, calls come from the whole dose curve; as a rule, active = well fitted curve in the direction sought with a large enough effect; inconclusive = small, poorly fitted or top-dose-only effect, or another doubt; inactive = no such curve, though single readings can be large; an effect the other way counts as inactive or inconclusive.

What was measured:
[1] = Cell Viability - HepG2 (AID 433; calls by dose curve;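 note: potency is the fitted concentration of half-maximal effect; potency for ATP loss meaning cytotoxicity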); conditions: qHTS
In short: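 In this qHTS format, a 40 h, 37 °C compound incubation of HepG2 cells in complete medium precedes a 20 min CellTiter-Glo step at room temperature. Tamoxifen and doxorubicin serve as positive controls; Hill-equation fits yield AC50.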

[2] = Cell Viability - MRC5 (AID 434; calls by dose curve;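 note: potency is the fitted concentration of half-maximal effect; potency reflects cytotoxicity seen as loss of intracellular ATP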); conditions: MRC5 lung fibroblast viability, qHTS
In short: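 MRC5 normal human lung fibroblasts, 1500 cells/well, exposed to compound for 40 hr at 37 C. Cellular ATP was read by CellTiter-Glo luminescence; data normalized to DMSO and 100 uM tamoxifen, with AC50 from Hill fits.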

[3] = target: Mitogen-activated protein kinase 10 (Mus musculus) (UniProt Q61831); experiment: JNK3 AlphaScreen Assay (AID 530; active = well fitted curve in either direction with a large enough effect, not every such curve was filed as active;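 note: kinase came from lysate of stimulated human HepG2 cells; signal reports phosphorylation of biotinylated GST-cJun 1-79 at Ser73 with 10 µM ATP; % is set by controls: 0 for no effect and ±100 for the full control effect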); conditions: JNK3 lysate, c-Jun phosphorylation; series mostly up to 57.1 µM
In short: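 Pre-activated (IL-1β/TNFα) JNK3 in HepG2 lysates phosphorylates biotin-GST-cJun(1-79), 10 uM ATP; anti-phospho-cJun(Ser73) AlphaScreen read at room temperature, pH 7.6 Tris buffer. Compounds pre-incubated 15 min as titrations.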

[4] = Cell Viability - NIH 3T3 (AID 541); conditions: NIH 3T3 cell viability, qHTS; activity change, negative = cytotoxicity: at 92.2 µM (top of the series);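 note: plate controls were DMSO alone for no effect and tamoxifen positive control for full effect; nearly all actives have a fitted effect of over 25% in size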
In short: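 Luminescent ATP signal (CellTiter-Glo) served as the viability read-out after NIH 3T3 cells were exposed to compounds over a concentration range for 40 hr at 37 °C. Hill-equation modelling of concentration-response data gave AC50.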

[5] = Cell Viability - HUV-EC-C (AID 542); conditions: HUV-EC-C endothelial cell viability, qHTS; series mostly up to 92.2 µM; note: % is set by controls: 0 for no effect and ±100 for the full control effect; nearly all actives have a fitted effect of over 35% in size
In short: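 qHTS cytotoxicity: HUV-EC-C, 1000 cells/well, 5 hr settle, compound 40 hr 37 °C, CellTiter-Glo, luminescence. AC50 via Hill equation.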

[6] = Cell Viability - SH-SY5Y (AID 544); conditions: SH-SY5Y neuroblastoma cell viability; viability change, negative = cytotoxic: at 92.2 µM (top of the series); note: nearly all actives have a fitted effect of over 55% in size
In short: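 Luminescent ATP read-out (CellTiter-Glo) measures loss of viable SH-SY5Y neuroblastoma cells after 40 hr compound exposure at 37 °C. AC50 values derive from standard Hill modelling of qHTS concentration-response data.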

[7] = Cell Viability - Renal Proximal Tubule (AID 545); conditions: renal proximal tubule cells viability; at 91.7 µM (top of the series), primary cells of rat origin unless noted; note: nearly all actives have a fitted effect of over 40% in size
In short: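 In this qHTS format, normal rat kidney-derived proximal tubule cells in complete culture medium receive compound titrations, then sit 40 hours at 37 °C before luciferase-based ATP quantitation; potency is reported as AC50 from concentration-response curves.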

[8] = Cell Viability - Mesenchymal (AID 546); conditions: mesenchymal cells viability, qHTS; series mostly up to 91.7 µM;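 note: cells exposed to compound for 40 hours before reading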
In short: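 Human kidney mesenchymal cells from normal renal glomeruli, 1000 cells/well, rested 5 hr at 37 °C, then treated 40 hr at 37 °C in complete medium. Cellular ATP read by CellTiter-Glo luminescence; AC50 from Hill-equation fits.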

[9] = Cellular Toxicity (caspase-3) Jurkat (AID 655); conditions: Jurkat caspase-3 activation, luminescence, DMSO = 0%, tamoxifen = 100%; at 92.2 µM (top of the series);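 note: cells exposed to compound for 16 h at 37 °C before reading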
In short: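 qHTS in human Jurkat T-cell leukemia line: 16 hr compound treatment at 37 °C, caspase-3/7 activity measured by Caspase-Glo luminescence. AC50 derived from Hill equation.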

[10] = Cellular Toxicity (caspase-3) HUV-EC-C (AID 656); conditions: HUV-EC-C cells, caspase-3 activation (apoptosis), vehicle = 0, 100 µM tamoxifen = 100%; series mostly up to 92.2 µM
In short: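 Concentration-dependent caspase 3/7 induction was assessed in HUV-EC-C cells exposed for 16 hours. Data scaled between DMSO and tamoxifen (100 uM) controls.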

[11] = Cellular Toxicity (caspase-3) SHSY5Y (AID 657); conditions: SH-SY5Y caspase-3 activation, DMSO zero, 10 µM staurosporine = 100%; series mostly up to 91.7 µM
In short: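 Readout: caspase-cleaved peptide-aminoluciferin substrate driving luciferase light in SH-SY5Y neuroblastoma cells after 16 h treatment. Response normalized to DMSO and 10 uM staurosporine controls.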

[12] = Cellular Toxicity (caspase-3) BJ (AID 658); conditions: BJ fibroblasts, luminescence, normalized: DMSO 0%, staurosporine 100%; series mostly up to 91.7 µM
In short: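 BJ human foreskin fibroblasts, 1000 cells/well, treated 16 hours at 37 °C in complete medium; caspase 3/7 activity by Caspase-Glo luminescence after 1 hr at room temperature. Normalized to DMSO and 10 uM staurosporine; AC50 from Hill fits.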

[13] = Cellular Toxicity (caspase-3) MRC-5 (AID 659); conditions: MRC-5 cells, luminescence, normalized: DMSO 0%, 10 µM staurosporine 100%; series mostly up to 91.7 µM
In short: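 MRC-5 human normal lung fibroblasts, 1500 cells/well, treated 16 h at 37 °C in complete medium. Caspase 3/7 measured by Caspase-Glo luminescence after 1 h at room temperature. Normalized to DMSO and 10 uM staurosporine; AC50 from Hill fit.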

[14] = Cellular Toxicity (caspase-3) SK-N-SH (AID 661); conditions: SK-N-SH caspase-3 activation, qHTS, DMSO as zero, staurosporine as full; series mostly up to 91.7 µM
In short: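 Human neuroblastoma SK-N-SH, 1500 cells/well, 5 hr pre-incubation, then compound 16 hr, 37 °C. Caspase-Glo 3/7 reagent, 1 hr RT, luminescence. Norm. to DMSO/10 uM staurosporine; Hill-fit AC50.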

[15] = Cellular Toxicity (caspase-3) H-4-II-E (AID 663); conditions: H-4-II-E rat hepatoma, scaled: DMSO 0%, 100 µM tamoxifen 100%; series mostly up to 92.2 µM;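 note: cells exposed to compound for 16 hr before readout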
In short: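 Rat hepatoma H-4-II-E cells (1500/well) plated 5 hr, then exposed to compound titrations for 16 hr at 37 °C. Caspase-Glo 3/7 luminescence read after 20 min at RT; data normalized to DMSO and 100 uM tamoxifen, AC50 from Hill fits.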

[16] = Cellular Toxicity (caspase-3) N2a (AID 665); conditions: N2a cells, luminescence, normalized: DMSO 0%, 10 µM staurosporine 100%; at 92.2 µM (top of the series);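 note: compound exposure lasted 16 h at 37 °C before readout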
In short: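 N2a cells, 1500/well, 5 h settle at 37 °C; cpd 16 h, 37 °C; Caspase-Glo 3/7, 1 h RT; luminescence. Norm: DMSO = 0, 10 uM staurosporine = 100%. AC50, Hill fit.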

[17] = target: Cytochrome P450 3A4 (Homo sapiens) (UniProt P08684); experiment: qHTS Assay for Inhibitors and Substrates of Cytochrome P450 3A4 (AID 884); conditions: recombinant CYP3A4, Luciferin-PPXE luminescence; series mostly up to 57.1 µM; note: nearly all actives have a fitted effect of over 50% in size; note: potency is the fitted concentration of half-maximal effect
Chain of Cytochrome P450 3A4 (Homo sapiens) (P08684 whole entry, looked up): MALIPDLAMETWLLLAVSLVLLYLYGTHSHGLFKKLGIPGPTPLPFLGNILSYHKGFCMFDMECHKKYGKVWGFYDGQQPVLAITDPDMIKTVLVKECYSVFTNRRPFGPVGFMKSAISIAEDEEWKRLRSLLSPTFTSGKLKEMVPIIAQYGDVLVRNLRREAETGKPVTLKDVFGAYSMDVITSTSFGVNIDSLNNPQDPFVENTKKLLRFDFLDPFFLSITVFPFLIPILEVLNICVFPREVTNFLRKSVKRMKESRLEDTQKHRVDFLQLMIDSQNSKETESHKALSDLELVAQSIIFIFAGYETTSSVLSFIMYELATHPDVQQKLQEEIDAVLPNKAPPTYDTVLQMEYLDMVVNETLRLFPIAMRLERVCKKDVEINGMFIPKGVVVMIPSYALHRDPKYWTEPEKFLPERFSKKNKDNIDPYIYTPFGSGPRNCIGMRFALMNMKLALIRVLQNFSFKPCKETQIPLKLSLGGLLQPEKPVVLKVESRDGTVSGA
In short: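 20 nM human CYP3A4 with 25 uM Luciferin-PPXE (at KM) in 200 mM KPO4, preincubated 10 min with compound; NADPH regeneration started a 60 min RT reaction. Luciferin detected by luminescence, normalized to 57 uM ketoconazole as full inhibition.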

[18] = qHTS Assay for Identification of Small Molecule Inducers of Hypoxia Response (AID 2120; active = well fitted curve in the direction sought with a large enough effect in the signal ratio, with a control signal flat, not every such curve was filed as active; the % refers to the signal ratio; note: 0% is about no effect); conditions: hypoxia response reporter cells, beta-lactamase ratio readout; series mostly up to 104 µM
In short: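 ME-180 HRE-bla cells plated in Opti-MEM/0.5% dialyzed FBS, rested 4-5 h, then dosed with compound titrations by pin tool. After 17 h at 37 degrees C, CCF4 dye loaded 2.5 h at RT; 460/530 nm ratio gave %Activity and AC50.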

[19] = qHTS assay for small molecule agonists of the antioxidant response element (ARE) signaling pathway measured by Nrf2-dependant transcriptional activity - cell viability counter screen (AID 720653; active = well fitted curve in the direction sought with a large enough effect in the repeat runs; an effect the other way counts as inactive or inconclusive; note: % is set by controls: 0 for no effect and ±100 for the full control effect); conditions: ARE-bla HepG2 viability, CellTiter-Glo ATP luminescence, 16 h; hits give low values
In short: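 ARE-bla HepG2 cells treated with compounds for 16 h at 37C; this counter screen measures viability as intracellular ATP by CellTiter-Glo luminescence after 30 min at room temperature.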

[20] = qHTS assay for cell viability of HEK293 cells (AID 743288); conditions: ATP luminescence (CellTiter-Glo), 18 h; max response: hits give low values; note: % is set by controls: 0 for no effect and ±100 for the full control effect; nearly all actives have a fitted effect of over 50% in size
In short: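 Luminescent ATP quantitation served as the viability read-out. Cells (parental HEK293, 2,000/well) received compounds after at least 5 h at 37 C and were exposed for 18 h before a 30 min room-temperature reagent step.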

O=C=NC1CCCCC1
inactive: Potency [1] > 92 µM | Potency [2] > 92 µM | outcome [3] | activity change, negative = cytotoxicity [4] -1.14% and -2.08% | Potency [5] | Potency [6] | activity change, negative = cytotoxicity [7] -5.86% and -0.993% | outcome [8] | caspase-3 activation [9] -0.599% and -1.26% | outcome [10] | outcome [11] | outcome [12] | outcome [13] | outcome [14] | outcome [15] | caspase-3 activation [16] 0.146% and -1.42% | Potency [17] | outcome [18] | max response [19] 3.13% and -2.08% | max response [20] -2.8% and 0.863%

CC1CC[C@@]2(NC1)O[C@@H]1C[C@H]3C4CC=C5C[C@@H](O)CC[C@]5(C)C4CC[C@]3(C)[C@H]1[C@@H]2C (stereo not given in full)
inactive: Potency [17]

CCN(CC)c1ccccc1
inactive: Potency [1] > 92 µM | Potency [2] > 92 µM | outcome [3] | activity change, negative = cytotoxicity [4] 4.17% | Potency [5] | Potency [6] | activity change, negative = cytotoxicity [7] -4.65% | outcome [8] | caspase-3 activation [9] -0.552% | outcome [10] | outcome [11] | outcome [12] | outcome [13] | outcome [14] | outcome [15] | caspase-3 activation [16] -1.42% | Potency [17] | outcome [18] | max response [19] 7.99% | max response [20] -9.99%

O=C(Oc1ccccc1)N1CCC[C@@]2(CCN(Cc3cc(C(F)(F)F)cc(C(F)(F)F)c3)C2)C1
inactive: outcome [3]

O=C(Nc1cccc(F)c1)N1CC2(CCN(C(=O)Oc3ccccc3)CC2)C1
inactive: outcome [3] | Potency [17]

Clc1nc(Cl)nc(Cl)n1
inactive: Potency [1] > 92 µM | Potency [2] > 92 µM | outcome [3] | activity change, negative = cytotoxicity [4] -8.17% | Potency [5] | activity change, negative = cytotoxicity [7] -4.88% | outcome [8] | caspase-3 activation [9] 0.301% | outcome [10] | outcome [11] | outcome [12] | outcome [13] | outcome [14] | outcome [15] | caspase-3 activation [16] 1.31% | Potency [17] | outcome [18] | max response [19] -4.92% and -7.17% | max response [20] -10.6% and 4.47%
active: viability change, negative = cytotoxic [6] -96.5%

CCCSC(=O)Cl
inactive: Potency [1] > 92 µM | Potency [2] > 92 µM | outcome [3] | activity change, negative = cytotoxicity [4] -26.8% | Potency [5] | Potency [6] | activity change, negative = cytotoxicity [7] -6.97% | outcome [8] | caspase-3 activation [9] 0.745% | outcome [10] | outcome [11] | outcome [12] | outcome [13] | outcome [14] | outcome [15] | caspase-3 activation [16] -1.31% | Potency [17] | outcome [18] | max response [19] -4.21% | max response [20] -1.07%

S=C=NCc1ccccc1
active: Potency [17] 25.1 µM

Clc1ccc([C@@H](OCCN2CCCCC2)c2ccccc2)cc1
inactive: outcome [3]

CC(C)CN1CCCC2(CCN(C(=O)Oc3ccccc3)CC2)C1
inactive: outcome [3]

CC(=O)N[C@@H]1CCSC1=O
inactive: outcome [3]

CC[C@]1(c2cccc(O)c2)CCCCN(C)C1
inactive: outcome [3]

COC1C(O)C(C)O[C@H](OC2CC[C@@]3(C=O)C4CC[C@]5(C)C(C6=CC(=O)OC6)CC[C@@]5(O)C4CC[C@@H]3C2)C1O (stereo not given in full)
inactive: Potency [17]

OCC1CO1 (stereo not given)
inactive: Potency [1] > 92 µM | Potency [2] > 92 µM | outcome [3] | activity change, negative = cytotoxicity [4] -5.54% | Potency [5] | Potency [6] | activity change, negative = cytotoxicity [7] 4.62% | outcome [8] | caspase-3 activation [9] 0.767% | outcome [10] | outcome [11] | outcome [12] | outcome [13] | outcome [14] | outcome [15] | caspase-3 activation [16] -2.46% | Potency [17] | outcome [18] | max response [19] -5.57% and 1.53% | max response [20] -3.99% and -2.83%

O=NN(CCO)CCO
inactive: Potency [1] > 92 µM | Potency [2] > 92 µM | outcome [3] | activity change, negative = cytotoxicity [4] -23.2% | Potency [5] | Potency [6] | activity change, negative = cytotoxicity [7] -10.4% | outcome [8] | caspase-3 activation [9] -1.33% | outcome [10] | outcome [11] | outcome [12] | outcome [13] | outcome [14] | outcome [15] | caspase-3 activation [16] -1.3% | Potency [17] | outcome [18] | max response [19] -8% | max response [20] -4.1%
